Shown are actives, neighbours in structure and some others; about 2.9% of the full set was active somewhere.
MEKK3 PB1 HTS – modulators of MEKK3-MEK5 PB1 binding, primary screen, biochemical, wildtype MEKK3, multiplex bead flow cytometry, Alexa488-MEK5. bead-based flow cytometry, Alexa488-MEK5 binding to MEKK3; actives lie on both sides; 0 = blocked by unlabeled MEK5, 100 = vehicle. binding response (% of control), % at 10 µM. AID 1529, 2009. actives 1.4% (n = 290,000);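 active = binding response more than 3 SD above or below the average of its plate-row segment, actives on both sides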;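 note: Alexa488 bead fluorescence after subtracting the streptavidin-only scavenger bead signal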
Target sequence (Q99759 whole entry, looked up): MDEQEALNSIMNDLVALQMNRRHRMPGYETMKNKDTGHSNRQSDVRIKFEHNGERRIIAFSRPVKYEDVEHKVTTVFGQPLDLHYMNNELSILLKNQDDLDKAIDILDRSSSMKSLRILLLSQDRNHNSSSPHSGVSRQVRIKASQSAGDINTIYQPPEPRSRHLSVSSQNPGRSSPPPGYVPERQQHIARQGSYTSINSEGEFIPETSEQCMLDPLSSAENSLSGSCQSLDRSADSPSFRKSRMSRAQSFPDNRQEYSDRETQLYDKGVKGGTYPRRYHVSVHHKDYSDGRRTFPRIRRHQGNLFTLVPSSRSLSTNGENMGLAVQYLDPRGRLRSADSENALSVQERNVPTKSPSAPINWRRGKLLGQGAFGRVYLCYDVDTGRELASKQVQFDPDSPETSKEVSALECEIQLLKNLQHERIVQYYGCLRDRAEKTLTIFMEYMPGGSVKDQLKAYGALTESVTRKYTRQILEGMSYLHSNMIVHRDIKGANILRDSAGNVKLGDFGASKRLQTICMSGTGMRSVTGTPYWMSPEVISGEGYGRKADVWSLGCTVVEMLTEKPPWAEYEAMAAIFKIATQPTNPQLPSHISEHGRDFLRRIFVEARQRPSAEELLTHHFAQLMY
dFosB act – activators of delta FosB homodimer, primary screen, biochemical, fluorescence polarization, TAMRA-CDK5 oligo, single point. actives 0.99% (n = 340,000). purified delta FosB; percent of positive-control signal above neutral wells. AID 493131, 2011. Protein FosB (Mus musculus), P13346. activation, % at 25 µM;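 active = mean activation above about 17%, with every replicate also reaching it, limit read from the data, passing the limit was not always enough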
FID counter – compounds displacing fluorescent DNA intercalator, primary screen, artefact control for HCV NS3 helicase inhibitor project, biochemical, FID fluorescence; DNA fluorescent intercalator displacement; inhibition, % at 7.9 µM; actives 0.17% (n = 290,000); in the data active = inhibition above about 37%;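 note: higher means more ethidium bromide displaced from hairpin DNA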
MEKK2 WT-MEK5 – modulators of MEK5 binding to wildtype MEKK2, primary screen, biochemical, multiplex bead flow cytometry, Alexa488-MEK5; Mitogen-activated protein kinase kinase kinase 2 (Homo sapiens), Q9Y2U5; Alexa488-MEK5 binding to MEKK2 WT; actives lie on both sides; binding response (% of control), % at 10 µM; actives 1.1% (n = 290,000); AID 1531, 2009; in the data active = binding response below about 67% or above about 130%
MEKK2mut PB1 HTS – MEK5 binding signal on mutant MEKK2 PB1, primary screen, biochemical, multiplex bead flow cytometry, Alexa488-MEK5; Alexa488-MEK5 binding to MEKK2 mutant; percent response, % at 10 µM; actives 0.35% (n = 290,000); AID 1530, 2009; in the data active = percent response above about 24%, passing the limit was not always enough
MEKK2wt confirm – modulators of MEK5 binding to wildtype MEKK2, confirmation, biochemical, single concentration, multiplex bead flow cytometry; shares compounds with MEKK3 PB1 HTS; Alexa488-MEK5 binding to MEKK2 WT; actives lie on both sides; actives 2.4% (n = 5,900); AID 1892, 2009; binding response (% of control), % at 10 µM; in the data active = binding response below about 16% or above about 210%; inactive = in between
MEKK2mut confirm – mutant MEKK2 PB1-MEK5 binding signal retest – biochemical, single concentration, multiplex bead flow cytometry, confirmation. shares compounds with MEKK3 PB1 HTS. Alexa488-MEK5 binding to MEKK2 mutant. percent response, % at 10 µM. actives 2% (n = 5,900); in the data active = percent response mostly above about 71%, no sharp cut-off; inactive = mostly below about 38%;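 note: higher means compound restores mutant binding toward wildtype level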
MEKK3 confirm – MEKK3 wild-type PB1 binding to MEK5, inhibitors, confirmation, biochemical, bead multiplex flow cytometry, single concentration, wildtype | shares compounds with MEKK3 PB1 HTS | Alexa488-MEK5 binding to MEKK3; hits give low values | binding response (% of control), % at 10 µM | actives 1.8% (n = 5,900) | AID 1894, 2009;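 active = binding response below 72% of control, or above a set upper limit, though filed actives all read lower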;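 note: lower values mean stronger disruption of MEK5 binding to MEKK3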
Of the large screens only hits and unclear results are named; the others gave an inactive call (follow-up assays come after a bar, where shown); [ ] = dose if it differs, or a comment.

COc1ccc(/C=N/NC(=O)CSc2n[nH]c(=O)[nH]c2=O)cc1	MEKK3 PB1 HTS 74[inhibitor] | MEKK2wt confirm inactive | MEKK2mut confirm inactive | MEKK3 confirm inactive
Cc1c(/C=N/NC(=O)c2ccccc2O)c2ccccn2c1C(=O)c1ccc(F)cc1	MEKK3 PB1 HTS 142 | MEKK2wt confirm inactive | MEKK2mut confirm inactive | MEKK3 confirm inactive
Nc1c(C(=O)NCc2ccc3c(c2)OCO3)nnn1Cc1cccc(F)c1	none
CCn1c(C)[n+](Cc2ccccc2)c2ccc(Cl)cc21	MEKK3 PB1 HTS 3.0[inhibitor], MEKK2 WT-MEK5 5.0[inhibitor] | MEKK2wt confirm inactive | MEKK2mut confirm inactive | MEKK3 confirm inactive
COc1ccc(C[C@@H]2CN3C(=NC[C@@H]3Cc3ccc(O)cc3)N2C[C@H](C)NC(=O)CCC2CCCCC2)cc1	MEKK3 PB1 HTS 1.0[inhibitor], MEKK2 WT-MEK5 135 (no result: FID counter) | MEKK2wt confirm inactive | MEKK2mut confirm inactive | MEKK3 confirm inactive
COc1ccc(OC)c(-c2nnc3n2N=C(c2ccc(OC)c(OC4CCOC4)c2)CS3)c1 (configuration not stated)	none (no result: MEKK3 PB1 HTS, FID counter, MEKK2 WT-MEK5, MEKK2mut PB1 HTS)
COc1ccc(-c2nc(-c3ccc(NC(=O)c4ccc(Br)o4)cc3)no2)cc1OC	none
C=CCn1c(C(CCCC)CC(O)COCC(C)C)n[nH]c1=S (configuration not stated)	none
CCCc1cnc(NCCNCC(O)COc2ccc(Cl)c(Cl)c2)nc1 (configuration not stated)	FID counter 40, MEKK2 WT-MEK5 144 | MEKK2wt confirm inactive | MEKK2mut confirm inactive | MEKK3 confirm inactive
COc1cc(O)c(C(CCN2CCCC2)c2ccc(N(C)C)cc2)c(OC)c1 (configuration not stated)	MEKK2 WT-MEK5 153.0 (no result: FID counter) | MEKK2wt confirm inactive | MEKK2mut confirm inactive | MEKK3 confirm inactive
CCc1ccc(NC(=O)C(C)n2nc(C)c([N+](=O)[O-])c2C)cc1 (configuration not stated)	MEKK3 PB1 HTS 68.0[inhibitor] | MEKK2wt confirm inactive | MEKK2mut confirm inactive | MEKK3 confirm inactive
COc1ccc(-c2csc(N(CCCN(C)C)C(=O)c3ccc(C)cc3)n2)cc1	none
Cc1cc(Cl)c2oc(C(=O)N3CCN(c4ccncc4)CC3)c(C)c2c1	MEKK2 WT-MEK5 147, MEKK2mut PB1 HTS 25 | MEKK2wt confirm inactive | MEKK2mut confirm inactive | MEKK3 confirm inactive
COc1ccccc1CNC(=O)c1ccc(OCc2c(C)noc2C)c(OC)c1	MEKK3 PB1 HTS 2.0[inhibitor], MEKK2 WT-MEK5 1.0[inhibitor] | MEKK2wt confirm inactive | MEKK2mut confirm inactive | MEKK3 confirm inactive
CC(NC(=O)CN(C)CC(=O)Nc1ccc(Cl)cc1)c1ccc(F)cc1 (configuration not stated)	none (no result: MEKK3 PB1 HTS, FID counter, MEKK2 WT-MEK5, MEKK2mut PB1 HTS)
Cc1cc(C)cc(OCc2ccc(C(=O)NN)o2)c1	none
COc1cc2nc(N(CCCN(C)C)C(=O)c3ccc(S(=O)(=O)N(C)C4CCCCC4)cc3)sc2cc1OC	none (no result: MEKK3 PB1 HTS, FID counter, MEKK2 WT-MEK5, MEKK2mut PB1 HTS)
CN1CCN(C(=O)CCN2C(=O)/C(=C/c3ccc(F)cc3)SC2=S)CC1	none
CC(C)(O)C#Cc1ccc(C(=O)N2CCN(c3ccc(Cl)cc3)CC2)cc1	MEKK3 PB1 HTS 49[inhibitor] | MEKK2wt confirm inactive | MEKK2mut confirm inactive | MEKK3 confirm inactive
O=C(CCCNS(=O)(=O)c1cccs1)N1CCN(c2ccc(F)cc2)CC1	none
Cc1ccc(C(=O)NNC2=NC(C)(C)Cc3ccccc32)cc1	none
Cc1ccc2cccc(S(=O)(=O)NC3CCS(=O)(=O)C3)c2n1 (configuration not stated)	MEKK3 PB1 HTS 2.0[inhibitor], MEKK2 WT-MEK5 -1.0[inhibitor] | MEKK2wt confirm inactive | MEKK2mut confirm inactive | MEKK3 confirm inactive
COc1ccccc1CC(=O)N1CCN(c2cccc(C(F)(F)F)c2)CC1	none
O=C(NNc1c(Cl)cncc1Cl)c1sccc1Cl	MEKK3 PB1 HTS 132 | MEKK2wt confirm inactive | MEKK2mut confirm inactive | MEKK3 confirm inactive
CCC(=O)c1ccc(-c2ccccc2)cc1	none
c1ccc2c(c1)nc1n2CCC1	none (no result: MEKK3 PB1 HTS, FID counter, MEKK2 WT-MEK5, MEKK2mut PB1 HTS)
COc1ccc(N2CCN(C(=O)CN(Cc3ccc(Cl)cc3)S(C)(=O)=O)CC2)cc1	none
CCN(CC(=O)Nc1ccc(NC(C)=O)cc1)C(=O)/C=C/c1ccccc1	none (no result: MEKK3 PB1 HTS, FID counter, MEKK2 WT-MEK5, MEKK2mut PB1 HTS)
Cc1ccc(NC(=O)CNC(=O)c2ccco2)c(Cl)c1	none
O=c1cc(NS(=O)(=O)c2ccccc2)nc(SCc2ccc(Cl)cc2)[nH]1	MEKK3 PB1 HTS 129.0 | MEKK2wt confirm inactive | MEKK2mut confirm inactive | MEKK3 confirm inactive
COc1cccc(CN2CC(C(=O)N3CCN(C(C)C)CC3)CCC2=O)c1 (configuration not stated)	none
Cc1cnc(C(=O)Nc2ccccc2F)cn1	MEKK3 PB1 HTS 2.0[inhibitor], MEKK2 WT-MEK5 1.0[inhibitor] | MEKK2wt confirm inactive | MEKK2mut confirm inactive | MEKK3 confirm inactive
O=C(Nc1ccc(-c2nc3ccccc3o2)cc1)c1ccc2c(c1)OCO2	dFosB act inconclusive
C[C@H](NC(=O)Cc1cccc2ccccc12)C(=O)N1CCCN(C)CC1	none
CN1CCN(c2ccccc2NC(=O)c2cc3c(s2)-c2ccccc2OC3)CC1	MEKK2 WT-MEK5 146.0 | MEKK2wt confirm inactive | MEKK2mut confirm inactive | MEKK3 confirm inactive
CN(c1ccccc1)S(=O)(=O)c1ccc(Cl)c(C(=O)Nc2nc3ccccc3[nH]2)c1	none
COc1ccc(-c2csc(N(C)C(=O)c3ccco3)n2)cc1	none
O=C(NN1C(=O)c2ccc(-c3ccc4c(c3)C(=O)N(NC(=O)c3cccnc3)C4=O)cc2C1=O)c1cccnc1	MEKK3 PB1 HTS 135.0 | MEKK2wt confirm inactive | MEKK2mut confirm inactive | MEKK3 confirm inactive
Cc1ccc(C2(CCNCc3ccc(N(C)C)cc3)CCOC(C(C)C)C2)cc1 (configuration not stated)	MEKK2 WT-MEK5 149 | MEKK2wt confirm inactive | MEKK2mut confirm inactive | MEKK3 confirm inactive

Compound activity (PubChem)
